Inconclusive results are not listed. Unmarked numbers belong to inactive results. Calls of active or inactive are those of the source. Calls come from the whole dose curve; as a rule, active = well fitted inhibition curve with a large enough effect; inconclusive = small, poorly fitted or top-dose-only effect; inactive = flat fitted curve, though single readings scatter.
What follows are compounds tested on PC26 (assay: qHTS profiling for inhibitors of Plasmodium falciparum proliferation (AID 504749; note: nearly all actives have a fitted effect of over 60% in size;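 for activity, negative = inhibition: 0% = DMSO vehicle and full inhibition = artemisinin control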)). Details: P. falciparum in erythrocytes, SYBR Green DNA, 72 h; series mostly up to 28.7 µM; activity, negative = inhibition: at the top concentration.
How it was run: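 P. falciparum-infected erythrocytes (0.3% parasitemia, 2.5% hematocrit) incubated with compound 72 h at 37 C, 5% CO2. Parasite DNA detected by SYBR Green after lysis, overnight at room temperature; normalised to 0.29 uM artemisinin and DMSO.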
In the case of `CC(=O)c1ccc2c(c1)N(CCCN1CCN(CCO)CC1)c1ccccc1S2`, the Potency is reported as 7.57 µM (active).
In the case of `CCC(=O)c1ccc2c(c1)N(CCCN1CCN(CCO)CC1)c1ccccc1S2`, the Potency is reported as 7.57 µM (active).
With `CC[C@H]1OC(=O)[C@H](C)[C@@H](O[C@H]2C[C@@](C)(OC)[C@@H](O)[C@H](C)O2)[C@H](C)[C@@H](O[C@@H]2O[C@H](C)C[C@H](N(C)C)[C@H]2O)[C@](C)(O)C[C@@H](C)CN(C)[C@H](C)[C@@H](O)[C@]1(C)O` the “activity, negative = inhibition” value was -23.3%.
`OCC1(CO)COC(C(Cl)(Cl)Cl)OC1` was tested, and the “activity, negative = inhibition” value was 3.84%.
In the case of `O=C(CCCN1CCN2CCCC2C1)c1ccc(F)cc1` (stereo unspecified), the “activity, negative = inhibition” value is reported as -14.5%.
With `CC(=O)Nc1c(I)c(C(=O)O)c(I)c(N(C)C(C)=O)c1I` the “activity, negative = inhibition” value was -6.52%.
`CC(C)CCCCCCc1ccc(O)cc1` was tested, and the “activity, negative = inhibition” value was -3.78%.
`CC(C)=CCC/C(C)=C/CC/C(C)=C/CC/C=C(\C)CC/C=C(\C)CCC=C(C)C` was tested, and the “activity, negative = inhibition” value was -2.28%.
With `O=C1CCC(c2ccccc2)(C2CCN(Cc3ccccc3)CC2)C(=O)N1` (stereo unspecified) the “activity, negative = inhibition” value was -14.4%.
`Cc1cccc(Nc2ncccc2C(=O)O)c1C` was tested, and the “activity, negative = inhibition” value was -1.13%.
For `CCOC(=O)[C@@H](N)CS`, the “activity, negative = inhibition” value was 2.94%.
`CCCOC(=O)c1ccccc1O` was tested, and the “activity, negative = inhibition” value was -14.2%.
In the case of `CCOC(=O)c1cc(-c2ccccc2)nc2ccc(C)cc12`, the “activity, negative = inhibition” value is reported as -3.29%.
For `Cn1cc(NC(=O)c2cc(NC(=O)c3cc(NC=O)cn3C)cn2C)cc1C(=O)NCCC(=N)N`, the Potency was 13.5 µM (active).
In the case of `CC(C)=CCC/C(C)=C/C=C/C(C)=C/C=C/C(C)=C/C=C/C=C(C)/C=C/C=C(C)/C=C/C=C(\C)CCC=C(C)C`, the “activity, negative = inhibition” value is reported as -16.8%.
For `COc1ccc2c(c1)OC(C)(C)C(c1ccccc1)C2c1ccc(OCCN2CCCC2)cc1` (stereo unspecified), the Potency was 4.78 µM (active).

— PubChem BioAssay (NCATS)
Potency is the fitted concentration of half-maximal effect.
